Sampled rows, rich in hits. Any-hit rate of the full collection: about 11%.
JMJD2A Tudor inh: inhibitors of human JMJD2A Tudor domain | Potency, µM (series often up to 114 µM), for the others: at the top dose activity change, negative = inhibition, usual class: inhibitors | AlphaScreen JMJD2A-Tudor / H3K4me3 peptide binding | O75164 | AID 504339 | 4.4% of 390,000 active; note: % is set by controls: 0 for no effect and ±100 for the full control effect; nearly all actives have a fitted effect of over 50% in size
BAZ2B inh: inhibitors of human BAZ2B bromodomain. Q9UIF8. AlphaScreen BAZ2B-H3K14Ac peptide displacement. Potency, µM (titrated, usually from 114 µM), for the others: at the highest dose activity change, negative = inhibition, actives largely listed as inhibitors. 4.4% of 360,000 active. AID 504333; note: % is set by controls: 0 for no effect and ±100 for the full control effect; nearly all actives have a fitted effect of over 60% in size
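BAZ2B (50 nM) with biotin-H3(5-23)K14Ac peptide (50 nM) in PBS pH 7.4, 0.01% Tween-20, preformed 30 min, then compound 30 min at room temperature; top concentration 110uM. AlphaScreen streptavidin donor/nickel chelate acceptor beads (10 ug/mL final), 20 min dark, signal read.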
VDR inhibitor: vitamin D3 receptor (human) inhibition; P11473; VDR-SRC2-3 peptide fluorescence polarization, 2 h; 0.93% of 400,000 active; Potency, µM, inactives show max response, negative = inhibition, most hits filed as inhibitors; note: % is set by controls: 0 for no effect and ±100 for the full control effect
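Fluorescence polarization assay measuring small-molecule disruption of VDR binding to the coregulator peptide SRC2-3. Compounds were pin-transferred (23 nl) into the reagent mix and incubated 2 h at room temperature before reading.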
HP1b binding inh: blocks HP1-beta chromodomain binding to methylated histone tails; P83916; AlphaScreen HP1-beta / biotin-H3K9me3 peptide binding; Potency, µM (top dose mostly 114 µM), without a hit: at the highest dose activity change, negative = inhibition, hits mostly inhibitors; 0.56% of 390,000 active; note: nearly all actives have a fitted effect of over 70% in size
Target sequence (P83916 whole entry, looked up): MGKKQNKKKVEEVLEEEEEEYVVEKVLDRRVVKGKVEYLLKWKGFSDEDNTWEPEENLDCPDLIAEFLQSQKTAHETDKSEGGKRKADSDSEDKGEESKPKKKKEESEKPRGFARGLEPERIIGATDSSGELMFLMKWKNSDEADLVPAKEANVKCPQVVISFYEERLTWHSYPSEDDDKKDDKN
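HP1-beta protein (50 nM final) preincubated 30 min at room temperature with biotinylated H3(1-18)K9me3 peptide (50 nM) in PBS pH 7.4, 0.01% Tween-20, then compound added for 30 min. AlphaScreen streptavidin donor/nickel chelate acceptor beads (10 ug/mL final), 30 min dark, luminescence read.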
PLK1 PBD block: PLK1 (human) polo-box domain binding inhibition; Plk1 PBD binding of FITC phosphopeptide, fluorescence polarization; Potency, µM, inactives show max response, negative = inhibition, actives largely listed as inhibitors; 2.8% of 360,000 active; note: series mostly up to about 57 µM; % is set by controls: 0 for no effect and ±100 for the full control effect; nearly all actives have a fitted effect of over 65% in size
G9a inh: inhibitors of human histone lysine methyltransferase G9a; Q96KQ7; G9a H3K9 monomethylation, AlphaScreen, 2 h; Potency, µM (doses to about 102 µM), for inactives: at the top dose activity, negative = inhibition, most hits filed as inhibitors; 8.8% of 350,000 active; AID 504332; note: % is set by controls: 0 for no effect and ±100 for the full control effect; nearly all actives have a fitted effect of over 75% in size
Target sequence (Q96KQ7 913-1193 limits assumed): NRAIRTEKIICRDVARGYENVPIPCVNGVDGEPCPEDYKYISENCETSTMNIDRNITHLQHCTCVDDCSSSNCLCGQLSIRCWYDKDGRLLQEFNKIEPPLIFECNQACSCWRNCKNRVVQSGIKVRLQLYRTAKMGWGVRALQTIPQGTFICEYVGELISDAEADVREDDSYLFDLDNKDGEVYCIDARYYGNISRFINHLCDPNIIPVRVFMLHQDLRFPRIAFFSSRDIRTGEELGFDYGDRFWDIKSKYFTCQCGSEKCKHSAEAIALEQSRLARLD
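AlphaScreen detection with an anti-monomethyl H3K9 antibody quantified product after a 2 h room-temperature reaction containing 500 nM biotinylated H3K9 peptide, 20 µM SAM and 20 nM enzyme, which had been preincubated 15 min with compound.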
The depositor's hits bear a star; ? = inconclusive; / = no result shown; [ ] = another dose, or the depositor's remark. Calls come from the whole dose curve; as a rule, active = well fitted curve in the direction sought with a large enough effect; inconclusive = small, poorly fitted or top-dose-only effect, or another doubt; inactive = no such curve, though single readings can be large; an effect the other way counts as inactive or inconclusive. Potency is the fitted concentration of half-maximal effect.

SMILES	JMJD2A Tudor inh	BAZ2B inh	VDR inhibitor	HP1b binding inh	PLK1 PBD block	G9a inh
Cc1cc(/C=C2\NC(=O)NC2=O)c(C)n1-c1ccc(N2CCOCC2)cc1	?	-32.7%	7.8%	-35.5%	-6.5%	/
Cc1ccccc1/C=N/Nc1nc2ccccc2[nH]1	-17.4%	-29.1%	8.4%	11.8%	-10.8%	-39.7%
COc1ccc(S(=O)(=O)n2oc(=O)cc2-c2ccccc2)cc1OC	35.5µM*	56.2µM*	-21.4%	4.1%	?	?
COc1ccc(N(C(=O)c2ccco2)C(C(=O)NC2CCCC2)c2ccc(N(C)C)cc2)cc1 (stereo not given)	?	50.1µM*	15.4%	-25.7%	-8.5%	79.4µM*
Cc1cc(NC(=O)c2cc(C)on2)no1	-11.5%	-4.4%	6.8%	29.5%	1.5%	-45.1%
O=c1oc(-c2ccc([N+](=O)[O-])cc2)nc2ccccc12	-18.4%	-7.2%	2.3%	12.5%	1.2%	-3.2%
COc1cccc(CN(C(=O)c2ccc(C(C)(C)C)cc2)C2CCS(=O)(=O)C2)c1 (stereo not given)	-32.6%	-9.2%	2.2%	-4.4%	/	-6.6%[59 µM]
O=C(O)c1ccccc1C(=O)Nc1ccc(Oc2cccc3ccccc23)cc1	-35.5%	50.1µM*	-13.7%	18.1%	-17.6%	39.8µM*
Cc1cccc(NC(=O)CN2C(=O)S/C(=C\c3ccc(-c4cccc(C(=O)O)c4C)o3)C2=O)c1	79.4µM*	?	13.8%	?	?	12.6µM*
COc1ccc(C)cc1NCc1ccc(OC)c(C)c1OC	20µM*	22.4µM*	4.5%	?	-3.6%	8.91µM*
CCOC(=O)c1sc(=S)n(-c2cc(F)ccc2F)c1N	?	-9.4%	-2.5%	-34.9%	?	26.2%[0.501 µM]
c1ccc(C(CN2CCOCC2)c2ccccc2)cc1	3.98µM*	?	-4.8%	?	-11.1%	25.1µM*
O=C(c1ccc(F)cc1)C(CN1CCOCC1)c1ccccc1 (stereo not given)	4.3%	-5.2%	50.1µM*	30.1%	-14.0%	?
COc1ccc(OC)c(CCNC(=O)Cn2nc(C)n3c(cc4sccc43)c2=O)c1	-7.6%	-1.9%	-3.2%	11.5%	/	12.1%[59 µM]
O=C(O)c1ccc(COc2ccccc2/C=C2\NC(=O)N(Cc3ccccc3F)C2=O)cc1	39.8µM*	-22.6%	-13.5%	?	26.7µM*	?
CCCCC[C@H](O)/C=C/[C@@H]1[C@@H](C/C=C\CCCC(=O)OC)[C@@H](O)C[C@H]1O	22.4µM*	14.1µM*	-14.4%	?	-15.3%	39.8µM*
CCN(C(=O)CCNC(=O)Cn1cnc2ccccc2c1=O)c1cc(OC)ccc1OC	-13.7%	0.5%	-5.9%	33.6%	/	6.9%[59 µM]
Cc1ccc(N=C2c3ccccc3C(=O)C2[N+](=O)[O-])cc1C (stereo not given)	-27.2%	-27.4%	5.7%	17.4%	-9.9%	39.8µM*
CC(C)(C)C1CCc2c(sc(NC(=O)CCC(=O)O)c2C(=O)Nc2ccccc2C(F)(F)F)C1 (stereo not given)	56.2µM*	50.1µM*	-19.2%	-16.5%	/	?
CCCCCN(C(=O)CCC(=O)OCC(=O)c1cccc(OC)c1)c1c(N)n(CCCC)c(=O)[nH]c1=O	-14.3%	-18.4%	-9.8%	9.9%	4.9%	?
Cc1ccc(-c2ccc(OCC(=O)N3CCOCC3)cc2)cc1	2.2%	6.7%	-0.5%	4.7%	-9.6%	-7.0%[12.7 µM]
O=C(O)CN1C(=O)/C(=C\c2cccc(OCc3ccc(Cl)cc3)c2)SC1=S	?	44.7µM*	50.1µM*	-11.0%	21.2µM*	39.8µM*
O=C(COc1ccccc1)Nc1nnc(S(=O)(=O)N2CCCC2)s1	?	?	14.9%	46.3%	-14.8%	8.91µM*
CCc1ccc(-n2c(Cc3ccccc3)nnc2SCc2nc(-c3cccs3)no2)cc1	-20.1%	-9.9%	7.2%	23.3%	/	-33.3%[59 µM]
COc1ccc(C2CC(=O)c3c(C)nc(N4CCN(Cc5ccccc5)CC4)nc3C2)cc1OC (stereo not given)	?	?	10.4%	-13.6%	-7.0%	35.5µM*
COc1ccc(Nc2nnc(SC(C)C(=O)NC3CC3)s2)cc1 (stereo not given)	-14.5%	/	-22.1%	23.4%	-10.4%	/
CCCCn1c(=O)c2oc3ccccc3c2n(CC(=O)Nc2cccc(Cl)c2C)c1=O	-17.2%	-11.2%	-2.2%	22.2%	/	5.7%[59 µM]

Source: PubChem BioAssay (National Center for Advancing Translational Sciences (NCATS))
